AmpC detergent – qHTS Inhibitors of AmpC Beta-Lactamase (assay with detergent); P00811; AmpC hydrolysis of nitrocefin, absorbance 480 nm, 0.01% Triton; Potency, µM (series often up to 114 µM), actives largely listed as inhibitors; 370,000 tested, 0.041% active; further: nearly all actives have a fitted effect of over 25% in size
Target sequence (P00811 whole entry, looked up): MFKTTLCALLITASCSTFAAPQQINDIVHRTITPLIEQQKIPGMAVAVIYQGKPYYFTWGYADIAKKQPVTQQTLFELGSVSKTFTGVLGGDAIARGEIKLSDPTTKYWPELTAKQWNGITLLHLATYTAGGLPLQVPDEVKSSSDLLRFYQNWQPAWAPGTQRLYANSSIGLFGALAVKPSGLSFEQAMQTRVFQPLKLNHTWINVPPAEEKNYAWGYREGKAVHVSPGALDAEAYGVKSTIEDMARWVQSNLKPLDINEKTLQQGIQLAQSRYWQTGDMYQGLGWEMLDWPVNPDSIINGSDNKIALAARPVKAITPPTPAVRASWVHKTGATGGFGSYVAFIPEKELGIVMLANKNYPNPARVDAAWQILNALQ
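20 mM phosphate pH 7.0 + 0.01% (detergent screen) or 0.0001% Triton X-100; 5.3 nM AmpC reagent; cpd preinc 15 min RT; nitrocefin (800 uM stock) to start; A480 q20 s × 4 min; Activity was normalised to no-enzyme and no-compound control wells.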
AmpC inh no detg – qHTS Inhibitors of AmpC Beta-Lactamase (assay without detergent). P00811. AmpC nitrocefin hydrolysis, absorbance 480 nm, 0.0001% Triton. Potency, µM (series often up to 57.1 µM), usual class: inhibitors. 330,000 tested, 0.52% active. AID 485341, 2010; further: nearly all actives have a fitted effect of over 20% in size
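AmpC (5.3 nM in the dispensed reagent) in 20 mM phosphate pH 7.0 with 0.01% (detergent screen) or 0.0001% Triton X-100 was preincubated with compounds for 15 min at room temperature. Nitrocefin was then added from an 800 uM solution, and hydrolysis was followed at 480 nm.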
AMA1-RON2 inh – qHTS for Inhibitors of AMA1-RON; Towards Development of Antimalarial Drug Lead: Primary Screen. Potency, µM (doses to about 58.2 µM), usual class: inhibitors. AlphaScreen AMA1-biotinylated RON2 peptide binding. Plasmodium falciparum AMA1 (3D7) - RON2 peptide interaction. 360,000 tested, 0.2% active; further: nearly all actives have a fitted effect of over 45% in size
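AMA1 (3D7) with his tag at 25 nM final met compounds first, then biotinylated RON2 peptide at 25 nM; detection used donor plus acceptor beads, 10 µg/mL apiece, read by AlphaScreen after 30 min at room temperature.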
Pf growth 96h – Primary qHTS for delayed death inhibitors of the malarial parasite plastid, 96 hour incubation; P. falciparum luciferase reporter growth, 96 h; Potency, µM (highest dose often 28.7 µM), hits mostly inhibitors; 320,000 tested, 6.9% active; AID 504834, 2011
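Luminescence readout: decreased luciferase signal marks inhibited growth of reporter-expressing P. falciparum in infected red cells (2% hematocrit, 0.05% parasitemia final), exposed to compound two generations (96 h, 37 C, 5% CO2).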
HCV inhibitor – qHTS Assay for Inhibitors of Hepatitis C Virus (HCV); 340,000 tested, 3.4% active; Potency, µM (series often up to 41.8 µM), most hits filed as inhibitors; Huh7.5.1 HCVcc-Cre infection, luciferase reporter, 44 h; AID 651820, 2012
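HCVcc-Cre virus at an moi near 0.5 was added right after compound to cells cultured 4 h from seeding (1,000 cells/well). Luciferase activity was determined 44 h later, 15 min after substrate addition at RT.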
Pf growth 48h – Primary qHTS for delayed death inhibitors of the malarial parasite plastid, 48 hour incubation; P. falciparum luciferase growth in erythrocytes, 48 h; Potency, µM (highest dose often 28.7 µM), hits mostly inhibitors; 310,000 tested, 5.9% active
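Erythrocytes infected with P. falciparum carrying an integrated firefly luciferase reporter (2% hematocrit, 0.1% parasitemia final) were exposed to compounds in RPMI 1640 with 0.5% Albumax at 37 C, 5% CO2. Growth inhibition was scored as reduced luminescence.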
Numbers stand for hits; n = inactive; u = inconclusive; x = no result shown; [ ] = dose if it differs, or a comment. Rows were chosen to be rich in hits. Some 11% of all compounds tested hit in one or more screens of this group. The call rests on the fitted dose curve; in most records, active means well fitted curve in the direction sought with a large enough effect; inconclusive means small, poorly fitted or top-dose-only effect, or another doubt; inactive means no such curve, though single readings can be large; an effect the other way counts as inactive or inconclusive.

SMILES	AmpC detergent	AmpC inh no detg	AMA1-RON2 inh	Pf growth 96h	HCV inhibitor	Pf growth 48h
COc1ccccc1NS(=O)(=O)c1cn(C)c(C)n1	n	x	x	x	x	x
Cc1cccc(NC(=O)CCn2cnnn2)c1C	n	x	x	x	x	x
Cc1cc(NCCN2CCOCC2)n2nc(C)c(-c3ccc(Cl)cc3)c2n1	n	n	n	u	10µM	n
COc1ccc(-n2c(Cc3cccn3C)nnc2SCC(=O)N2CCOCC2)cc1	u	n	n	n	n	n
COc1cccc(/C=N/n2c(C)nc3ccccc32)c1OC	n	n	n	n	8.9µM	n
O=C(NCc1ccncc1)c1ccc(Oc2ccccc2)cc1	n	n[11.4 µM]	n	n	u	n
O=C(CN1C(=O)c2cccc3cccc1c23)Nc1ccccc1Br	n	x	x	x	x	x
COc1cccc(NC(=O)Cc2nc(-c3ccccc3)sc2-c2ccc(C)cc2)c1	u	n	n	10µM	n	u
CCOC(=O)c1ccc2c(c1)nc(C1CCN(S(=O)(=O)c3cccs3)CC1)n2CC	u	n	n	8.3µM	6.3µM	10µM
COc1cc2c(cc1OC)C(c1ccc(-c3ccc(Cl)c(Cl)c3)o1)=NCC2	n	n	n	u	12.6µM	x
O=C1Nc2ccccc2C1Cc1ccccc1 (stereo not drawn)	n	n	n	n	n	n
CCOC(=O)C1=C(CS(=O)(=O)c2ccc(Br)cc2)NC(=O)NC1c1ccccc1 (stereo not drawn)	n	x	x	x	x	x
Cc1ccc(NC(=O)c2oc3ccc(S(=O)(=O)N4CCC5(CC4)OCCO5)cc3c2C)cc1C	n	n	n	u	u	13µM
COc1ccc(-c2c(C)nn3c(C(F)(F)F)cc(C)nc23)cc1	x	x	n	x	x	x
CN1C(=O)NC(c2ccccc2[N+](=O)[O-])C2=C1CCCC2=O (stereo not drawn)	n	n	n	9.3µM	n	n[0.00184 µM]
CN(CC(=O)Nc1ccc(Cl)c(C(F)(F)F)c1)C(=O)c1ccc(OCC2CCCO2)cc1 (stereo not drawn)	n	n	n	u	10µM	n
Cn1c(=O)c2c(SCC(=O)N3CCc4ccccc43)nc(-c3ccccc3Cl)nc2n(C)c1=O	n	x	x	x	x	x
CC(=O)c1c(C)n(-c2cccc(C)c2)c2ccc(OC(=O)COc3ccccc3)cc12	n	x	x	x	x	x
CCCN(CC1CC1)C(=O)COC(=O)c1[nH]c(C)c(C(=O)OCC)c1C	n	n	n	12µM	u	x
CCN1CCN(C(=O)c2cc3ccc(OC)cc3[nH]2)CC1	n	n	n	n	n	n
CCC(=O)NC(c1ccco1)c1cc(Cl)c2cccnc2c1O (stereo not drawn)	n	n	n	n	6.31µM	u
CN(C(=O)COc1ccc2ccc(=O)oc2c1)C1CCS(=O)(=O)C1 (stereo not drawn)	n	n	n	u	n	n
O=C(CN1C2CCCC1CC(NC(=O)c1ccccc1)C2)Nc1ccccc1C(F)(F)F (stereo not drawn)	n	n	n	n	u	u
Cc1cccc(N=Nc2ccc(O)c3ncccc23)c1	n	n	u	u	5.6µM	1.9µM
C[C@@H](NC(=O)c1nc[nH]c1C(=O)N[C@@H](CCCCNC(=O)OC(C)(C)C)C(=O)OC(C)(C)C)c1ccccc1	n	n	n	u	u	u
SMILES	AmpC detergent	AmpC inh no detg	AMA1-RON2 inh	Pf growth 96h	HCV inhibitor	Pf growth 48h
CC(C)Cn1c(SCc2nc3ccccc3c(=O)[nH]2)nc2ccccc2c1=O	n	n	n	n	n	7.4µM
CCN(CC)CCCNC(=S)N1CCN(c2nc(-c3ccc(F)cc3)cs2)CC1	n	n	n	n	4µM	9.3µM
CCOC(=O)c1c(NC(=O)COc2cccc(C(F)(F)F)c2)sc2c1CCCCC2	n	x	x	x	x	x
N#Cc1c(-c2ccccc2)nc2n(-c3ccccc3)nc(C(=O)Nc3ccccc3)n2c1=O	n	n	n	0.74µM	n	x
CCc1noc(-c2ccc(N3CCCCC3C)c([N+](=O)[O-])c2)n1 (stereo not drawn)	n	x	x	x	x	x
Oc1ccc(N=Nc2ccc3c(c2)OCCO3)c2ncccc12	n	n	n	1µM	u	u
Clc1ccc(SCCCCN2CCOCC2)cc1	n	n	n	n	n	n
CCOC(=O)[C@H]1[C@H]2COc3ccc(Br)cc3[C@@H]2N2C(=O)c3cc(Br)ccc3NC(=O)[C@@]12C	n	n	n	8.3µM	u	u
CCCC(=O)c1c(C)c2ccccc2n1C	n	n	n	3.3µM	n	n
CC(=O)c1nn(-c2ccc(OC(F)(F)F)cc2)nc1Nc1ccc(C)cc1	n	x	x	x	x	x
C=CCN1C=C/C(=C\C=C(C#N)C#N)c2ccccc21	n	n	14µM	u	10µM	u
CCCN(CCC)C(=O)Cn1c(=O)n(CCCCC(=O)NCc2ccco2)c(=O)c2ccccc21	n	n	n	11.7µM	n	x
O=C1N=C(N2CCN(c3ccccc3)CC2)S/C1=C\c1cn[nH]c1-c1ccccc1	n	n[2.29 µM]	n	4.1µM	n	u
CCOc1ccc(CNC(=O)c2cc3ccccn3n2)cc1	n	x	x	x	x	x
O=C(NCC(c1ccc2c(c1)OCO2)N1CCN(c2ccccc2)CC1)C(=O)Nc1ccccc1 (stereo not drawn)	n	x	x	x	x	x
COc1ccc2c(=O)c3c(=O)n(Cc4ccco4)c(-c4cc(OC)c(OC)c(OC)c4)nc3oc2c1	n	n	n	1.7µM	n	1.9µM
Cc1ccc(C)c(N2CCN(C(=O)CCn3c(=O)[nH]c4ccccc4c3=O)CC2)c1	n	x	x	x	x	x
Cc1cccc(NC(=O)c2cn(-c3ccccc3)nc2-c2ccccc2)c1	n	n	n	13.1µM	u	n
COC(=O)c1nnn(CC(=O)Nc2cc(F)ccc2F)c1C(=O)OC	n	x	x	x	x	x
S=c1[nH]c2ncccc2o1	n	n	n	2.08µM	n	n
O=C(CCl)Nc1ccc(S(=O)(=O)Nc2nccs2)cc1	n	n	n	1.5µM	u	2.3µM
CN(CC(=O)Nc1ccc(Cl)cc1)C1CCCCC1	u	n	n	n	n	n
Cc1cc(C)n(-c2nc(C)c(C)c(=O)n2CC(=O)Nc2ccc([N+](=O)[O-])cc2)n1	n	x	x	x	x	x
C#CCOCCOCCOCCNc1nc(N2CCN(C(=O)[C@H](C(C)C)n3cc(CCO)nn3)CC2)nc(N2CCN(C(=O)[C@H](C)n3cc(CCCN=C(N)N)nn3)CC2)n1	x	x	n	x	n[8.37 µM]	x
CC1=Nc2ccccc2N=C(NC(=O)CSc2nnnn2-c2ccccc2)C1c1ccccc1 (stereo not drawn)	n	x	n	n	u	u
CCSc1ccc([C@@H]2[C@@H]3C(=O)N(CC)C(=O)[C@@H]3[C@]3(C(=O)OC)CCCN23)cc1	u	n	n	u	n	10.4µM
O=C(NCCO)c1ccc(Cl)c(Cl)c1	n	n	n	15µM	n	n
CCCOc1ccc(CSCCNC(=S)Nc2ccccc2)cc1	u	n	n	u	u	13µM

Bioassay records: PubChem BioAssay, National Center for Advancing Translational Sciences (NCATS)
